# Source: PubChem
# RecA intein inh – blocks M. tuberculosis RecA intein splicing; P9WHJ3; cell-free RecA intein splicing, fluorescence; inhibition, % (concentration not given with the values); 290,000 tested, 0.75% active; AID 2221; in the data active means inhibition above about 30%;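 further: 0% = vehicle wells and 100% = reference inhibitor control wells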
# Target sequence (P9WHJ3 whole entry, looked up): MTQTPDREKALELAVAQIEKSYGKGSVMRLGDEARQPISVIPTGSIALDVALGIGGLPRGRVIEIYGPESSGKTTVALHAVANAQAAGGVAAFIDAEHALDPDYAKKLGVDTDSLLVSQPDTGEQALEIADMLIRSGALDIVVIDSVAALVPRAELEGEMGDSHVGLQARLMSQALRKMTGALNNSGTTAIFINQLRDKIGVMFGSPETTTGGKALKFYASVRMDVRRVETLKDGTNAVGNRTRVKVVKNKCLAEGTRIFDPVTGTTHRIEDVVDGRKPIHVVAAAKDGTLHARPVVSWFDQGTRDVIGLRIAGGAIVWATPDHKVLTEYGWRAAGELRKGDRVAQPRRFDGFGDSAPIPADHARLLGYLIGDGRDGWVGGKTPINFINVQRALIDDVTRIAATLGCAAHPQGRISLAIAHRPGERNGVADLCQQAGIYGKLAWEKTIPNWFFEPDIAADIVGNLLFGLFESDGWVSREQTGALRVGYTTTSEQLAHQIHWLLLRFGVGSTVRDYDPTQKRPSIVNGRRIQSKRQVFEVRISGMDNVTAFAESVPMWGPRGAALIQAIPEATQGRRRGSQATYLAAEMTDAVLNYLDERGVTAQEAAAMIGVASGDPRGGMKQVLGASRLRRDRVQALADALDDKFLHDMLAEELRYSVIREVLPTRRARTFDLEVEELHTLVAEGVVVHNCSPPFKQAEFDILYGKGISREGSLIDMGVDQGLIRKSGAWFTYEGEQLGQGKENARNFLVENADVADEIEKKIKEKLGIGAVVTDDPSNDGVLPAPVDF
# FBA Mtb inh – Mtb fructose-bisphosphate aldolase inhibition | P9WQA3 | purified M. tuberculosis FBA, fluorescence read-out | inhibition, % at 1 µM | 360,000 tested, 2.3% active | AID 588726;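 further: 0% = vehicle and 100% = reference inhibitor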
# GDH-TPI counter-1 – counter-screen for M. tuberculosis FBA inhibitors: GDH-TPI coupled enzymes; 360,000 tested, 1.2% active; GDH-TPI coupled enzyme counterscreen, NADH absorbance; inhibition, % at 4.8 µM; AID 588335; in the data active means inhibition above about 30%;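 further: 0% = DMSO wells and 100% = wells lacking the enzyme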
# PrPC surface inh – cell surface PrPC inhibition, primary TR-FRET screen; 370,000 tested, 0.43% active; P04156; inhibition, % at 13.8 µM; TR-FRET read-out; in the data active means inhibition above about 24%; further: 0% = median of the test wells and 100% = reference compound wells
# BJeLR lethal – BJeLR cell viability loss; BJeLR (HRASV12) viability, CellTiter-Glo ATP luminescence, 48 h; inhibition, % (test concentration not listed); 300,000 tested, 0.17% active; AID 1554; in the data active means inhibition above about 50%
# Mtb FBA inh conf – confirmation of M. tuberculosis fructose-bisphosphate aldolase inhibitors | shares compounds with FBA Mtb inh | purified M. tuberculosis FBA, fluorescence read-out | inhibition, % at 1 µM | 5,600 tested, 78% active | AID 651616;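 further: 0% = vehicle wells and 100% = reference inhibitor wells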
# GDH-TPI counter-2 – GDH-TPI inhibition counter-screen for FBA inhibitors; 5,600 tested, 81% active; inhibition, % at 1 µM; GDH-TPI coupled enzyme counterscreen, fluorescence; shares compounds with FBA Mtb inh; in the data active means inhibition above about 10%
# GDH-TPI DR – inhibits GDH-TPI coupling enzymes in dose response | 170 tested, 79% active | IC50, µM | GDH-TPI coupled enzyme assay, fluorescence, artifact counterscreen | shares compounds with FBA Mtb inh | AID 652145; call rule not given here
# Active calls of the source: *; . = no result shown; + = active, no number. This is a sample that favours compounds with a hit; in the whole collection about 4.2% have one here. Unless noted, no stated cut-off is given here; in the data, active means inhibition above about 27%; inactive means the rest.
SMILES,RecA intein inh,FBA Mtb inh,GDH-TPI counter-1,PrPC surface inh,BJeLR lethal,Mtb FBA inh conf,GDH-TPI counter-2,others
COCCNC(=O)c1cc2c(-c3ccc(Cl)cc3)nn(C)c2s1,.,79.0*,5.3,-7.0,1.1,69.3*,53.8*,
S=c1[nH]c(-c2ccccc2)cn1/N=C/c1cccc2ccccc12,6.0,32.8*,3.2,3.0,-4.7,15.1,-2.8,GDH-TPI DR=>10
CC1CCC2(CCC(=O)N2CCCOC(=O)c2ccccc2)CC1 (stereo not given),.,.,.,8.0,.,.,.,
C[C@H](O)[C@@H]1CN2CCc3c([nH]c4ccccc34)[C@@H]2C[C@@H]1N(C)C(=O)Nc1cc(Cl)cc(Cl)c1,.,1.4,10.3,-1.4,.,.,.,
CC(C)CN1C(=O)[C@@]2(CC(=O)N(C)C2c2ccccc2)c2cc(-n3cc(CN(C)C)nn3)ccc21 (stereo not given in full),.,.,.,-3.1,.,.,.,
Cc1cc(Nc2ccc(C(=O)O)cc2)n2nc(C)nc2n1,-0.1,-3.3,2.0,-6.5,-4.3,.,.,
COCCn1c(SCC(=O)N2CCCCC2)nc2c(c1=O)SCC2,-0.2,41.1*,12.6,1.3,0.0,18.3,5.7,GDH-TPI DR=>10
COC(=O)c1cc(NC(=O)CC2Oc3ccccc3NC2=O)cc(C(=O)OC)c1 (stereo not given),-1.7,39.5*,3.0,-2.5,-6.6,79.5*,68.8*,
Cc1cc(OCC(=O)N2CCC(C(=O)O)CC2)c2c3c(c(=O)oc2c1)CCCC3,.,76.8*,5.9,-2.5,-7.6,130.8*,82.0*,
Cc1cc(OCC(=O)Nc2ccc(CCO)cc2)c2c(C)c(C)c(=O)oc2c1,0.2,33.2*,6.5,1.0,-7.2,0.5,-2.9,
CCCCNc1c(-c2ccc(OC)c(SC3CCCCC3)c2)nc2cc(C)ccn12,9.6,24.5,18.4,0.0,-2.0,.,.,
COc1ccc2ccccc2c1C1NC(=O)c2ccccc2N1 (stereo not given),.,43.8*,6.0,12.1,.,102.0*,73.8*,
CCOC(=O)c1cc(-c2ccc(/C=C3/C(=O)N(c4ccc(C(=O)O)cc4)N=C3C)o2)ccc1Cl,8.1,-0.5,0.7,0.8,-0.8,.,.,
CCN(CC)CCNC(=O)c1ccccc1N,-2.3,59.9*,-4.5,-8.5,-0.5,140.2*,121.1*,
COc1ccc2c(c1)CN1CN(Cc3ccc(F)cc3)S(=O)(=O)CC21 (stereo not given),.,.,.,1.6,.,.,.,
C=CC[C@@H]1NN2C(=O)[C@@H](CCCC)[C@@H]3c4cc5ccccc5cc4C=NN3[C@@H]2c2cc3ccccc3cc21,.,.,.,4.1,.,.,.,
COc1cc2ccccc2cc1C(=O)OCC(=O)N1CCOCC1,-5.2,52.2*,-8.2,6.6,1.4,179.6*,155.9*,
COc1cc(NC(=O)c2cnn3c(C)cc(C)nc23)cc(OC)c1OC,.,.,.,6.4,.,.,.,
Cc1c(C)c2c(OCC(=O)NCc3ccco3)cc3c(c2oc1=O)CCC(C)(C)O3,-2.5,33.5*,15.7,7.1,-3.8,+,+,
Cc1ccccc1-n1cnc2cc(NCc3cccs3)ccc21,8.3,0.5,26.6,14.7,3.0,.,.,
Cc1onc(-c2ccccc2)c1C(=O)NN=Cc1cc(Cl)cc(Cl)c1O,.,.,.,10.9,.,.,.,
Cc1ccc2nc(-c3ccc(S(=O)(=O)N4CCCCC4)cc3)cn2c1,1.1,52.9*,0.3,-6.4,7.1,45.2*,39.1*,
Cc1ccc2nc(-c3ccc(NC(=O)COC(=O)c4cncc(Br)c4)cc3)sc2c1,1.5,40.4*,13.5,0.4,13.6,33.0*,26.0*,
O=C(O)CNS(=O)(=O)c1ccc2c(c1)Cc1cc(S(=O)(=O)NCC(=O)O)ccc1-2,.,41.1*,-0.8,-0.4,-2.1,-5.3,-6.3,
CC(C)C[C@H]1COc2cc(Br)ccc2S(=O)(=O)N1Cc1cn(CCC2OCCCO2)nn1,.,.,.,0.9,.,.,.,
SMILES,RecA intein inh,FBA Mtb inh,GDH-TPI counter-1,PrPC surface inh,BJeLR lethal,Mtb FBA inh conf,GDH-TPI counter-2,others
O=C(NC1CCCC1)c1ccc2c(c1)N(Cc1ccccc1)CCS2,-5.2,90.3*,9.5,1.3,10.6,103.4*,115.8*,
O=C(O)COc1ccc2c3c(c(=O)oc2c1)CCC3,-3.2,96.3*,6.0,-1.4,1.5,71.8*,47.2*,
COC(=O)c1ccccc1S(=O)(=O)NC(=O)[C@H]1O[C@@H](n2ccc(=O)[nH]c2=O)[C@H](O)[C@@H]1O,.,.,.,8.5,.,.,.,
COC(=O)c1sccc1NC(=O)CN(C)NS(=O)(=O)c1ccc(F)cc1,-1.6,27.1*,6.5,1.8,-12.0,94.6*,72.0*,
CC(Oc1cc2oc(=O)cc(-c3ccccc3)c2cc1Cl)C(=O)NCC1CCC(C(=O)O)CC1 (stereo not given),-0.2,6.3,28.4,-9.9,-10.3,.,.,
CC(C)n1ncc2c(C(=O)Nc3ccccc3SCC(N)=O)cc(C3CC3)nc21,.,-2.3,8.9,-3.7,.,.,.,
O=C1c2ccccc2NC(c2ccccc2)N1c1ccc(O)cc1 (stereo not given),1.2,4.1,0.7,2.1,3.8,.,.,
CCN1CCN(C(=S)Nc2cc(C(=O)OC)ccc2C(=O)OC)CC1,-1.1,31.4*,15.2,4.7,3.3,134.5*,115.4*,
COC(=O)c1cc2c(=O)c3ccccc3oc2nc1/C=C/N(C)C,-6.7,32.0*,2.5,-14.6,3.8,97.7*,64.3*,
O=C(O)CN(c1ccccn1)S(=O)(=O)c1ccccc1,-0.4,36.5*,-0.4,0.4,-0.7,93.7*,87.4*,
Cc1cc(NC(C)c2ccccc2)n2ncc(-c3ccccc3)c2n1 (stereo not given),16.9,33.3*,-7.9,11.5,2.3,40.8*,29.9*,
CSc1nnc(-c2sc(-c3ccccc3)nc2C)n1C,-5.2,54.2*,11.7,-2.9,-1.1,9.8,5.7,
C/C=C(/C)C(=O)O[C@@H]([C@H](O)c1cc2ccc(=O)oc2cc1OC)C(C)(C)O[C@@H]1O[C@H](CO)[C@@H](O)[C@H](O)[C@H]1O,.,58.8*,12.1,2.8,.,161.1*,146.4*,
CC1CCN(c2oc(-c3ccccc3Cl)nc2C#N)CC1,-1.7,19.7,27.4,0.1,-1.8,.,.,
CCC1CCCCN1C(=O)COc1ccc2c3c(c(=O)oc2c1)CCC3 (stereo not given),.,23.2,9.1,6.8,.,.,.,
Cc1cc(NS(=O)(=O)c2ccc(NC(=O)Cc3ccc(Cl)c(Cl)c3)cc2)on1,.,.,.,4.3,.,.,.,
COC(=O)c1cccc(Cn2c(Cl)c(/C=N/Nc3ccccc3C)sc2=O)c1,11.9,-2.0,16.5,2.1,5.6,.,.,
CCn1c(SCC(N)=O)nc2sc3c(c2c1=O)CCCC3,-3.9,1.0,16.9,24.1,9.2,.,.,
CC1(c2ccc3ccccc3c2)NC(=O)N(CC(=O)N2CCN(Cc3ccccc3)CC2)C1=O (stereo not given),.,3.5,-1.1,.,.,.,.,
